Bioassay records deposited in PubChem BioAssay by National Center for Advancing Translational Sciences (NCATS).
BRCA1 expr act: activators of BRCA1 expression; AID 624202; Potency, µM (doses to about 46.1 µM), hits mostly activators; actives 1.1% (n = 380,000); MCF7-BRCA1-FFLuc reporter, luminescence, 48 h; response scale: scaled: vehicle 0%, 10 µM genistein 100%; also: nearly all actives have a fitted effect of over 80% in size
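Quantitative HTS in MCF7 cells stably reporting BRCA1 expression via firefly luciferase. Compound treatment lasts 48 h at 37 °C in phenol-red free MEM. Activation is expressed relative to genistein at 10 microM and DMSO.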
GLP1R cytotox: cytotoxicity in counter-screen for GLP-1R inverse agonists; HEK293 cAMP-luciferase reporter cells, luminescence, 24 h; Potency, µM (top dose mostly 38.3 µM), usual class: inhibitors; actives 0.13% (n = 410,000);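 also: loss of luciferase light is scored as toxicity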
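Here, cytotoxicity is scored as loss of luminescence. The MLSMR collection was tested on cells seeded in medium containing 10% Nu serum, with a 24 hr compound exposure preceded by 12 hours of culture.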
GLP1R inv ag: GLP-1 receptor (human) inverse agonism. AID 624417. actives 1.6% (n = 410,000). Potency, µM (series often up to 38.3 µM), most hits filed as inhibitors. HEK293 GLP-1R CRE-luciferase, luminescence, 24 h; GLP-1R form is constitutively active. P43220; also: nearly all actives have a fitted effect of over 55% in size
Target sequence (P43220 whole entry, looked up): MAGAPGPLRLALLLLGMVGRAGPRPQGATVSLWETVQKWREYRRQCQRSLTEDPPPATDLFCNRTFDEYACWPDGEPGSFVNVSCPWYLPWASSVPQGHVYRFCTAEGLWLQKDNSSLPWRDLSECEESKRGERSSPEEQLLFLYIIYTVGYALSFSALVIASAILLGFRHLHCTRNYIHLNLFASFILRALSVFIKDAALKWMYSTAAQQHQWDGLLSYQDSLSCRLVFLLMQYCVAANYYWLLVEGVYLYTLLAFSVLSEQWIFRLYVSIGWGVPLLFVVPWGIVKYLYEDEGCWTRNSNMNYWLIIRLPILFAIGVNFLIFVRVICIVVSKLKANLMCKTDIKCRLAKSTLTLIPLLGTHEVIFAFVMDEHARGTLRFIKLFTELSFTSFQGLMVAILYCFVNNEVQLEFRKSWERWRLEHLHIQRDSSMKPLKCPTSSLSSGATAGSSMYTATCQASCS
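Inverse agonists were sought by their lowering of basal cAMP reporter luciferase output in HEK293 cells stably carrying constitutively active human GLP-1R, after 24 h compound treatment.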
a7 integrin act: integrin-mediated muscular dystrophy alleviation activation. alpha7betagal myoblasts, beta-gal FDG fluorescence, 48 h. Potency, µM (titrated, usually from 38.3 µM), hits mostly activators. actives 0.064% (n = 350,000); also: nearly all actives have a fitted effect of over 60% in size
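alpha7betagal+/- myoblasts (passage 13, 250/well) treated 48 h at 37C with compounds at 1:260 dilution of DMSO stock. Lysed, then beta-galactosidase activity read as FDG fluorescence (ex 480/em 540) after 30 min, with pre-read for autofluorescence.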
GLP1R ag: agonists of human GLP-1 receptor; HEK293 GLP-1R CRE-luciferase, luminescence, 4-6 h; cells express a hypersensitive GLP-1R form; Potency, µM (doses to about 45.6 µM), hits mostly activators; P43220; AID 624172; actives 0.007% (n = 380,000)
Of the large screens only hits and unclear results are named; the others gave an inactive call. Most compounds without a hit are left out; they make up all but 2.7% or so of the library. Calls follow the shape of the dose curve; as a rule, active = well fitted curve in the direction sought with a large enough effect; inconclusive = small, poorly fitted or top-dose-only effect, or another doubt; inactive = no such curve, though single readings can be large; an effect the other way counts as inactive or inconclusive.

Cc1ccc(NC(=O)CN2C(=O)COc3ccc(S(=O)(=O)N4CCCCCC4)cc32)cc1C	none (no result: BRCA1 expr act, a7 integrin act, GLP1R ag)
Cc1ccc2nc(-c3ccc(N4C(=NC(=O)CCC(=O)O)SC5CS(=O)(=O)CC54)cc3)sc2c1 (configuration not stated)	BRCA1 expr act 5.62µM
COc1ccc(NC(=O)C2CCCN(S(=O)(=O)c3ccc(Br)s3)C2)cc1 (configuration not stated)	none (no result: BRCA1 expr act, a7 integrin act, GLP1R ag)
CCc1ccc(NC(=O)C2CCN(S(=O)(=O)c3ccc4[nH]c5c(c4c3)CCCCC5)CC2)cc1	GLP1R inv ag inconclusive (no result: BRCA1 expr act, a7 integrin act, GLP1R ag)
CCOCCCNC(=O)c1ccc2c(c1)ncn2C1CCCC1	BRCA1 expr act inconclusive
CCN(c1ccccc1)S(=O)(=O)c1ccc(OC)c(NC(=O)Cc2ccc(OC)c(OC)c2)c1	none
COc1ccccc1C(=O)NC1CCCCCCC1	GLP1R inv ag 7.1µM
CCCCCC(=O)N1C[C@@H](n2cc(-c3ccc(F)cc3)nn2)[C@H](O)C[C@@H]1c1ccc(C)cc1	GLP1R inv ag inconclusive
N#C/C(C(=O)c1ccccc1)=C1/CCCCCN1	BRCA1 expr act 3.98µM
CC1(C)Cc2cccc(C(=O)Nc3ccncc3)c2O1	none
COc1ccc(OCC(=O)Nc2nc3c(s2)CCCC3)cc1	GLP1R inv ag inconclusive
Cc1cccc(NC(=O)N2C3CCCC2CC(NC(=O)C2CC2)C3)c1 (configuration not stated)	none
CCCC1=Nc2cc(C(=O)NCCCOC(C)C)ccc2Sc2ccccc21	none
O=C(CSC1=NCCS1)N1CCc2ccccc21	BRCA1 expr act 3.2µM
COc1ccc(OCc2ccc(-c3nc(C#N)c(N4CCC(C)CC4)o3)o2)cc1	GLP1R inv ag inconclusive (no result: BRCA1 expr act, a7 integrin act, GLP1R ag)
Cc1ccccc1/C=C1\CCCc2ccccc2C1=O	BRCA1 expr act 7.1µM, GLP1R inv ag inconclusive
Cc1c(Cl)ccc2c(C(=O)NCCN3CCCCC3)cc(-c3ccccn3)nc12	GLP1R cytotox inconclusive, GLP1R inv ag 3.5µM
COc1ccc(S(=O)(=O)N(CC(=O)N2CCN(c3ccccc3OC)CC2)c2ccccc2)cc1	GLP1R inv ag 10µM
CC(C)CNC(=O)c1oc2ccccc2c1COc1ccccc1	GLP1R inv ag 5µM
Cc1nnc(-c2ccc(N3CCCCCC3)c([N+](=O)[O-])c2)o1	BRCA1 expr act 22µM
Cc1cccc(CSc2ccc(-c3ccco3)nn2)c1	BRCA1 expr act inconclusive, GLP1R inv ag inconclusive
COCCn1c(SCC(=O)Nc2ccc(F)c(Cl)c2)nc2c(oc3ccccc32)c1=O	none (no result: a7 integrin act, GLP1R ag)
CC(/C=C/c1ccc2c(c1)OCO2)=N\NC(=O)c1cccc([N+](=O)[O-])c1	none
CCOc1ccc(N2CC(c3nc4ccccc4n3CCCOc3ccccc3OC)CC2=O)cc1 (configuration not stated)	GLP1R inv ag inconclusive (no result: BRCA1 expr act, a7 integrin act, GLP1R ag)
COc1cc(C(=O)NCC(c2ccco2)S(=O)(=O)c2cccs2)cc(OC)c1OC (configuration not stated)	none (no result: BRCA1 expr act, a7 integrin act, GLP1R ag)
CCOc1ccc(CCNC(=O)c2nn(C)c3c2CSc2ccccc2-3)cc1	GLP1R inv ag 10µM (no result: BRCA1 expr act, a7 integrin act, GLP1R ag)
O=C(CSc1nc2c(sc3ccccc32)c(=O)n1CCCN1CCCC1)NCc1ccco1	GLP1R cytotox inconclusive, GLP1R inv ag 10µM
O=C(Cn1cnc2ccccc2c1=O)c1ccc(Cl)cc1	BRCA1 expr act 8.91µM
O=[N+]([O-])c1ccccc1/C=C/C=N/N1CCCCC1	BRCA1 expr act 2.82µM
O=C1CC(c2ccccc2)Sc2ccccc2N1Cc1ccccc1F (configuration not stated)	GLP1R inv ag 10µM (no result: a7 integrin act)
Cc1ccccc1C(=O)c1ccccc1C(=O)c1ccccc1	GLP1R inv ag inconclusive
Cc1nc(NC(=O)C(C)(C)C)sc1-c1nc(N)sc1-n1cc(-c2ccccc2)nn1	none (no result: a7 integrin act)
Cc1cccc(NC(=O)CCc2c(C)nc3nc(CNC(=O)c4cccc(F)c4)nn3c2C)c1	none (no result: BRCA1 expr act, a7 integrin act, GLP1R ag)
Cc1ccc(C)c(Cn2c(=O)n(Cc3ccco3)c(=O)c3oc4ccccc4c32)c1	none (no result: BRCA1 expr act, a7 integrin act, GLP1R ag)
CCN1CCN(CC(=O)Nc2cc(S(=O)(=O)N(CC)c3ccccc3)ccc2Cl)CC1	GLP1R cytotox inconclusive, GLP1R inv ag 10µM
Clc1ccc(/C=C/c2ccncc2)cc1Cl	none (no result: GLP1R cytotox, GLP1R inv ag, a7 integrin act, GLP1R ag)
CCCCCCCCN1C(=O)[C@H](CC(=O)NCCCCc2ccccc2)C[C@@]2(C(=O)OCC)CCCC=C12	GLP1R inv ag 7.08µM (no result: a7 integrin act)
COc1ccc(NC(=O)c2sccc2-n2cccc2)cc1	GLP1R inv ag inconclusive
Cc1ccc(S(=O)(=O)N2CCCCC2)cc1C(=O)OC(C)C(=O)NCC1CCCCC1 (configuration not stated)	GLP1R inv ag 7.1µM
CCCOc1ccc2c(c1)C(=NN=C(N)N)c1cc(OCCC)ccc1-2	GLP1R cytotox inconclusive, GLP1R inv ag 1.8µM
Cc1ccc2cc(CCNC(=O)c3ccco3)c(=O)[nH]c2c1	BRCA1 expr act 12.6µM
CC(=O)c1ccc(OCc2cc(C(=O)N(C)Cc3cc(C)no3)no2)cc1	none
COC(=O)Cc1c(O)ccn(Cc2ccc3c(c2)OCO3)c1=O	a7 integrin act 10µM
Cc1ccc(OCC(O)Cn2c(=N)n(Cc3ccccc3)c3ccccc32)cc1 (configuration not stated)	GLP1R cytotox inconclusive, GLP1R inv ag 11µM
COC(=O)NCc1c(C)nn(-c2ccccc2)c1-n1cccc1	none (no result: BRCA1 expr act, a7 integrin act, GLP1R ag)
CCOC(=O)C(=NC(C)CC)NNc1ccc(Br)cc1 (configuration not stated)	GLP1R inv ag 2.51µM
COc1ccc(/C=C/c2onc(C)c2S(=O)(=O)N2CCC(C(=O)N3CCCCCC3)CC2)cc1	GLP1R inv ag 5µM
COc1cccc(/C=C/C(=O)NCC2CCCCC2)c1	GLP1R inv ag inconclusive
O=C(Nc1ccccc1)N1CCc2c([nH]c3ccccc23)C1C(F)(F)F (configuration not stated)	GLP1R inv ag 2.8µM
Cc1c(C(=O)N2CCOCC2)[nH]c2c1C(=O)CC(c1ccccc1Cl)C2 (configuration not stated)	GLP1R cytotox 5.62µM, GLP1R inv ag inconclusive
CC1CCN(c2ccc(C(=O)NCCc3ccccc3)cn2)CC1	BRCA1 expr act inconclusive
CC1CCN(CC(=O)Nc2ccccc2-c2ccccc2)CC1	none
Cc1ccc(C(=O)c2cn(Cc3c(F)cccc3Cl)c3nc(C)ccc3c2=O)cc1	none (no result: a7 integrin act)
COc1ccc(OCC(O)Cn2c(=N)n(Cc3ccccc3)c3ccccc32)cc1 (configuration not stated)	GLP1R cytotox 7.9µM, GLP1R inv ag inconclusive
O=C(Nc1nc(-c2ccc(-c3ccccc3)cc2)cs1)C1=COCCO1	none
OC(CNCc1ccncc1)c1ccccc1 (configuration not stated)	none
Cc1[nH]c2ccccc2c1C(=O)CN1C(=O)NC(C)(c2ccc(Cl)cc2Cl)C1=O (configuration not stated)	GLP1R cytotox inconclusive, GLP1R inv ag 12.6µM
C=CCc1c(C)nc(-c2ccccc2)nc1N/N=C/c1ccccc1	GLP1R inv ag inconclusive, a7 integrin act 11µM
CCn1cc2nc(SCc3ccc(F)cc3)n(Cc3ccc(Cl)cc3)c(=O)c2n1	none (no result: a7 integrin act, GLP1R ag)
CCCn1nc(NC(=O)c2ccccn2)c2cc3cc(C)ccc3nc21	BRCA1 expr act 11.2µM
